Data reported in PubChem BioAssay (EPA / NIEHS).
Where “and” joins values, the source holds several entries; their conditions need not be identical. Equal values may be shown once. Calls of active or inactive are those of the source. How the source made its calls: active means hit-call score of the fitted dose curve at least 0.9, where 1 is the maximum; inactive means score below 0.9.

Assay: BSK_MyoF_SRB: Viability Assessment in the BioMAP Diversity Plus: MyoF Assay (AID 2284267)
Details: primary human lung fibroblasts
Method: BSK_MyoF is a cell-based, multiplexed-readout assay that uses lung fibroblasts, […], with measurements taken at 24 hours after chemical dosing in a microplate: 96-well plate.BSK_MyoF_SRB is an assay component measured in the BSK_MyoF assay. It measures 0.1% sulforhodamine related to cell death using Sulforhodamine staining technology.Data from the assay component BSK_MyoF_SRB was analyzed at the endpoint, BSK_MyoF_SRB, in the positive analysis fitting direction relative to DMSO as the negative control and baseline of activity. Using a type of viability reporter, gain or loss-of-signal activity can be used to understand protein changes. To generalize the intended target to other relatable targets, this assay endpoint is annotated to the 'cell morphology' intended target family, where the subfamily is 'cell conformation'.
The levels of cell surface (or secreted, indicated by the prefix "s") biomarker endpoints were measured by ELISA. Overt cytotoxicity to cells in confluent adherent cultures (all systems other than the BT system) was assessed by measuring total protein levels using sulforhodamine B (SRB) staining in parallel cultures at the time of biomarker measurements, indicated as SRB endpoints. For proliferation assays for adherent cell types, individual cell types are cultured at sub-confluence and relative cell numbers quantified by SRB staining at time points optimized for each system (48 h: 3C and CASM3C systems; 72 h: BT and HDF3CGF systems; 96 h: SAg system). SRB was performed by staining cells with 0.1% SRB after fixation with 10% TCA and reading wells at 560 nm.Viability and proliferation of PBMC (T cells) was quantified by Alamar Blue reduction for the SAg and BT systems. For PBMC viability (referred to as PBMC Cytotoxicity within the assay endpoint names), cells were plated (75,000/well in a 96-well plate) and then chemical samples added for 1 h before addition of activators, SEB and TSST-1 (20 ng/mL final concentration each). Cells were incubated for 90 h. Then, Alamar Blue (20 uL/well) (Invitrogen, Cat DAL1100) was added for 6 h, and the plates were read with a fluorescence microplate reader at 546/580 nm (excitation/emission). For PBMC proliferation, cells were plated and activated as above but incubated for only 16 h prior to addition of Alamar Blue. Plates were read after 6 h.

Row | Compound | outcome | AC50
1 | C=C(C)C(=O)OCC(F)(F)C(F)(F)C(F)(F)F | inactive | 
2 | OCC(F)(F)C(F)(F)C(F)(F)C(F)(F)C(F)(F)C(F)F | inactive | 
3 | OCCCC(F)(F)C(F)(F)C(F)(F)F | inactive | 
4 | CCCCOCCOCCOC(=O)CCCCC(=O)OCCOCCOCCCC | inactive | 
5 | O=C(O)C(F)(F)C(F)(F)C(F)(F)C(F)(F)C(F)(F)C(F)(F)C(F)(F)C(F)(F)Cl |  | 30.9 µM (active) and 35.5 µM (active)
6 | CCc1ccc(C(c2ccc(CC)cc2)C(Cl)Cl)cc1 |  | 25.7 µM (active)
7 | FC(F)(F)C(F)(F)C(F)(F)CI | inactive | 
8 | O=C(O)C(F)(F)C(F)(F)C(F)(F)C(F)(F)C(F)(F)C(F)(F)C(F)(F)C(F)(F)C(F)(F)C(F)(F)C(F)(F)C(F)(F)C(F)(F)F | inactive | 
9 | Oc1ccc(Nc2ccccc2)cc1 | inactive | 
10 | O=C(O)C(F)(OC(F)(F)C(F)(OC(F)(F)C(F)(F)C(F)(F)F)C(F)(F)F)C(F)(F)F (stereo not given) | inactive | 
11 | C=CC(=O)OCC(F)(F)C(F)(F)C(F)(F)C(F)(F)COC(=O)C=C |  | 17.1 µM (active) and 18.2 µM (active)
12 | CO[Si](OC)(c1ccccc1)c1ccccc1 |  | 29.4 µM (active)
13 | FC(F)(F)C(F)(F)C(F)(F)C(F)(F)C(F)(F)C(F)(F)C(F)(F)I |  | 4.81 µM (active) and 4.71 µM (active)
14 | C=C(C)C(=O)OCCC(F)(F)C(F)(F)C(F)(F)C(F)(F)C(F)(C(F)(F)F)C(F)(F)F | inactive | 
15 | O=P(O)(O)OCCC(F)(F)C(F)(F)C(F)(F)C(F)(F)C(F)(F)C(F)(F)F | inactive | 
16 | C=CC(F)(F)C(F)(F)C(F)(F)C(F)(F)C(F)(F)C(F)(F)C(F)(F)C(F)(F)F | inactive | 
17 | FC(F)(F)C(F)(F)C(F)(F)C(F)(F)C(F)(F)C(F)(F)CCS | inactive | 
18 | FC1CC(F)(F)C(F)(F)C1(F)F (stereo not given) | inactive | 
19 | O=C(O)C(F)(F)C(F)(F)OC(F)(F)F | inactive | 
20 | CS(C)(=O)=O | inactive | 

Row | Compound | outcome | AC50
21 | FC(F)(Br)C(F)(F)C(F)(F)C(F)(F)C(F)(F)C(F)(F)Br | inactive | 
22 | O=C(O)C(F)(F)C(F)(F)C(F)(F)F | inactive | 
23 | O=C(O)C(F)(F)C(F)(F)C(F)F | inactive | 
24 | C=C(C)C(=O)OCC(F)(F)C(F)(F)C(F)(F)C(F)(F)C(F)(F)C(F)(F)C(F)(F)F | inactive | 
25 | CCCCNc1ccccc1 | inactive | 
26 | O=S(=O)(OCCOC(F)(F)F)C(F)(F)F | inactive | 
27 | O=C(O)C(F)(F)C(F)(F)C(F)(F)C(F)(F)F | inactive | 
28 | CCCCCCCOC(=O)c1ccccc1C(=O)OCCCCCCC | inactive | 
29 | O[Si](c1ccccc1)(c1ccccc1)c1ccccc1 |  | 23.8 µM (active)
30 | FC(F)(F)C(F)(F)C(F)(F)C(F)(F)C(F)(F)C(F)(F)CC1CO1 (stereo not given) | inactive | 
31 | CC(C)(C)C(=O)CC(=O)C(F)(F)C(F)(F)C(F)(F)F | inactive | 
32 | C=CC(=O)OCC(F)(F)C(F)(F)C(F)(F)C(F)(F)C(F)(F)C(F)(F)C(F)(F)F | inactive | 
33 | C#C[C@]1(O)CC[C@H]2[C@@H]3CCc4cc(OC)ccc4[C@H]3CC[C@@]21C | inactive | 
34 | OCC(F)(F)C(F)(F)C(F)(F)C(F)F | inactive | 
35 | CCO[Si](CCC(F)(F)C(F)(F)C(F)(F)C(F)(F)C(F)(F)C(F)(F)F)(OCC)OCC | inactive | 
36 | COC(=O)CCC(F)(F)C(F)(F)C(F)(F)C(F)(F)F | inactive | 
37 | Nc1ccc([N+](=O)[O-])cc1O | inactive | 
38 | FC(F)(F)C(F)(F)C(F)(F)C(F)(F)C(F)(F)C(F)(F)C(F)(F)C(F)(F)F | inactive | 
39 | N=C(N)C(F)(F)C(F)(F)C(F)(F)C(F)(F)C(F)(F)C(F)(F)C(F)(F)F | inactive | 
40 | CCN(CC)c1ccc2c(C)cc(=O)oc2c1 | inactive | 
